Results taken from PubChem BioAssay (NCATS).
Unmarked numbers belong to inactive results. Inconclusive results are not listed. Calls of active or inactive are those of the source. Unless noted, the call rests on the fitted dose curve; in most records, active means well fitted curve in either direction with a large enough effect (not every such curve was filed as active); inconclusive means small, poorly fitted or top-dose-only effect, or another doubt; inactive means flat fitted curve, though single readings scatter.

Key:
[1] = target: Lysosomal acid glucosylceramidase (Homo sapiens) (UniProt P04062); test: Glucocerebrosidase-p2 (AID 348; in the data active means potency below about 10 µM; further: potency means the concentration at half of the fitted maximal effect); settings: purified GBA, blue fluorogenic substrate, 40 min
Summary of the method: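 Normal human glucocerebrosidase (0.2 nM) with blue fluorogenic substrate (80 uM final) in citrate/phosphate pH 5.9 with 10mM sodium taurocholate, 0.01% tween-20; 40 min RT, NaOH/glycine stop; fluorescence Ex 365/Em 440; AC50 from a titration from 0.6 nM upwards.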

[2] = AP1 Signaling Pathway (AID 357); settings: ME-180 AP-1-bla reporter, EGF-induced, beta-lactamase ratio, 5 h; at 7.69 µM (top of the series) unless noted; further: on the % scale 0 is the no-effect control and ±100 the full control effect
Summary of the method: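 AP-1-bla ME-180 cells with beta-lactamase reporter under AP-1 response element, stimulated with EC50 EGF; compounds titrated, 5 hours at 37 degrees Celsius. CCF4 read at 460/530 nm ratio; positive and negative modulators judged by AC50.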

[3] = target: Cytochrome P450 1A2 (Homo sapiens) (UniProt P05177); test: p450-cyp1a2 (AID 410; calls by dose curve; further: potency means the concentration at half of the fitted maximal effect); settings: recombinant CYP1A2, luciferin-ME demethylation, luminescence; series mostly up to 57 µM
Summary of the method: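 20nM CYP1A2, 100uM Luciferin-ME (=Km), 100mM KPO4; cpd 10 min RT; +NADPH regen, 60 min RT; stop/detect 20 min; luminescence. Normalized to furafylline 57 uM = full inhibition.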

[4] = NFAT Signaling Pathway (AID 444); settings: Jurkat NFAT-bla M1, carbachol, beta-lactamase ratio, 5 h; at 7.69 µM (top of the series) unless noted;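 further: carbachol stimulus at about its EC50 of 1 µM final; on the % scale 0 is the no-effect control and ±100 the full control effect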
Summary of the method: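 Jurkat cells carrying an NFAT-driven β-lactamase reporter and co-transfected muscarinic M1 receptor were treated with compound plus carbachol (1 uM final, an EC50 level) for 5 h at 37 °C. CCF4 loading followed for 1 h at RT; 460/530 nm ratio gave %activity.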

[5] = Stat Signaling Pathway (AID 446); settings: ME-180 SIE beta-lactamase reporter, IL-6 stimulated, 5 h; at 7.69 µM (top of the series) unless noted;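 further: ME-180 cervical cancer cells given 40 pM IL-6 alongside compound; SIE-controlled beta-lactamase reporter measured as 460/530 nm FRET emission ratio; on the % scale 0 is the no-effect control and ±100 the full control effect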
Summary of the method: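 FRET read-out (405 nm excitation, 460/530 nm emission) of a beta-lactamase reporter under a STAT-inducible element in ME-180 cervical carcinoma cells. Cells with compound receive 40 pM IL-6 for 5 h. Values are normalised to AC90 stimulation and AC90 JAK-inhibitor controls.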

[6] = target: Glucocorticoid receptor (Homo sapiens) (UniProt P04150); test: GR-GFP Redistribution (AID 450;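 active means compounds whose dose series gives a full or clear partial fitted curve of increased nuclear translocation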; further: potency means the concentration at half of the fitted maximal effect); settings: U2OS GR-GFP nuclear translocation, laser cytometry, 2 h
[7] = target: Glucocorticoid receptor (Homo sapiens) (UniProt P04150); test: GR-EFC Redistribution (AID 451; calls by dose curve; further: potency means the concentration at half of the fitted maximal effect); settings: CHO-K1 GR-EFC translocation, beta-gal luminescence, 2 h
Summary of the method: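 CHO-K1 cells stably expressing nuclear-localized β-gal enzyme acceptor and GR fused C-terminally to the enzyme donor fragment; ligand-driven nuclear translocation restores β-gal by complementation. Compounds titrated up to 46 uM final, 2 h at 37 °C; luminescence read.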

[8] = target: Mitogen-activated protein kinase 10 (Mus musculus) (UniProt Q61831); test: JNK3 AlphaScreen Assay (AID 530); settings: JNK3 lysate, c-Jun phosphorylation; series mostly up to 57.1 µM;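 further: kinase came from lysate of stimulated human HepG2 cells; signal reports phosphorylation of biotinylated GST-cJun 1-79 at Ser73 with 10 µM ATP; on the % scale 0 is the no-effect control and ±100 the full control effect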
Summary of the method: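 Biotinylated GST-cJun(1-79) served as substrate for JNK3 in HepG2 lysates stimulated with IL-1beta and TNF-alpha. ATP was 10 uM final, pH 7.6. Ser73 phosphorylation was quantified by AlphaScreen (680 nm excitation).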

[9] = target: 3',5'-cyclic-AMP phosphodiesterase 4B (Homo sapiens) (UniProt Q07343); test: qHTS Assay for Inhibitors of PDE-IV (AID 607; active means well fitted activation curve with a large enough effect in the main read-out, with a control signal flat, not every such curve was filed as active; further: % of control where 0% means no effect); settings: HEK293 ACTOne CNG channel cells, membrane potential fluorescence; series mostly up to 22.9 µM
Summary of the method: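 Cell-based read-out of cAMP via a modified cyclic nucleotide-gated channel and membrane potential dye (535/590 nm) in HEK293 cells expressing PDE4 endogenously. Compounds tested up to 22.9 uM final; 100 uM RO 20-1724 reference.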

[10] = qHTS Assay for Identification of Small Molecule Agonists for Hypoxia Response Element Signaling Pathway (AID 914; active means well fitted activation curve with a large enough effect in the signal ratio, with a control signal flat, not every such curve was filed as active; the % refers to the signal ratio; further: % of control where 0% means no effect); settings: ME-180 (cervical carcinoma) HRE-bla reporter, beta-lactamase ratio, CoCl2, 17 h; activation: stronger effect = higher value
Summary of the method: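 A beta-lactamase reporter under hypoxia response element control in ME-180 cells served as the system. Compound titrations plus EC50 CoCl2 ran 17 h at 37 degrees Celsius; AC50 values were fitted from %Activity.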

[11] = Primary qHTS for small molecule stabilizers of the endoplasmic reticulum resident proteome: Secreted ER Calcium Modulated Protein (SERCaMP) assay (AID 1508630; active means well fitted curve in the direction sought with a large enough effect; an effect the other way counts as inactive or inconclusive; further: on the % scale 0 is the no-effect control and ±100 the full control effect); settings: SH-SY5Y GLuc-SERCaMP (Gaussia luciferase released on ER calcium loss) secretion, thapsigargin, luminescence; series mostly up to 38.4 µM
Summary of the method: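 The SH-SY5Y reporter protocol was run at 3 concentrations up to 38.3 uM (primary) or 11 concentrations (follow-up): 16 h compound, 100 nM thapsigargin for 4 h, then extracellular luciferase luminescence.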

[12] = target: Cytochrome P450 3A4 (Homo sapiens) (UniProt P08684); test: qHTS Assay for Activators of Cytochrome P450 3A4 (AID 885; active means well fitted curve in the direction sought with a large enough effect; an effect the other way counts as inactive or inconclusive; further: nearly all actives have a fitted effect of over 65% in size); settings: recombinant CYP3A4, Luciferin-PPXE luminescence, 60 min; series mostly up to 57.1 µM
Summary of the method: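 Luminescent readout of luciferin formed from 25 uM Luciferin-PPXE (KM level) by 20 nM CYP3A4 in 200 mM KPO4, with 60 min NADPH-driven reaction at room temperature after 10 min compound exposure. Ketoconazole (57 uM) defined 100% inhibition.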

[13] = target: Cytochrome P450 2C9 (Homo sapiens) (UniProt P11712); test: qHTS Assay for Inhibitors and Substrates of Cytochrome P450 2C9 (AID 883; active means well fitted curve in the direction sought with a large enough effect; an effect the other way counts as inactive or inconclusive; further: potency means the concentration at half of the fitted maximal effect; nearly all actives have a fitted effect of over 60% in size); settings: recombinant CYP2C9, luciferin-H luminescence, 60 min; series mostly up to 57.1 µM
Summary of the method: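 Human CYP2C9 (10nM) hydroxylated Luciferin-H (100uM, at its KM) to luciferin in 25mM KPO4. Compound was preincubated 10 min at 37C, then NADPH regeneration started a 60 min reaction at 37C. Luminescence was read after detection reagent, normalized to 57uM sulphaphenazole.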

[14] = target: Cytochrome P450 3A4 (Homo sapiens) (UniProt P08684); test: qHTS Assay for Inhibitors and Substrates of Cytochrome P450 3A4 (AID 884; active means well fitted curve in the direction sought with a large enough effect; an effect the other way counts as inactive or inconclusive; further: potency means the concentration at half of the fitted maximal effect; nearly all actives have a fitted effect of over 50% in size); settings: recombinant CYP3A4, Luciferin-PPXE luminescence; series mostly up to 57.1 µM
Summary of the method: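 Luminescent readout of luciferin produced by CYP3A4 (20 nM) dealkylation of Luciferin-PPXE, 25 uM (its KM). NADPH-driven reaction ran 60 min at RT after 10 min compound preincubation; data scaled to 57 uM ketoconazole as 100% inhibition.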

Chain of 3',5'-cyclic-AMP phosphodiesterase 4B (Homo sapiens) (Q07343 whole entry, looked up): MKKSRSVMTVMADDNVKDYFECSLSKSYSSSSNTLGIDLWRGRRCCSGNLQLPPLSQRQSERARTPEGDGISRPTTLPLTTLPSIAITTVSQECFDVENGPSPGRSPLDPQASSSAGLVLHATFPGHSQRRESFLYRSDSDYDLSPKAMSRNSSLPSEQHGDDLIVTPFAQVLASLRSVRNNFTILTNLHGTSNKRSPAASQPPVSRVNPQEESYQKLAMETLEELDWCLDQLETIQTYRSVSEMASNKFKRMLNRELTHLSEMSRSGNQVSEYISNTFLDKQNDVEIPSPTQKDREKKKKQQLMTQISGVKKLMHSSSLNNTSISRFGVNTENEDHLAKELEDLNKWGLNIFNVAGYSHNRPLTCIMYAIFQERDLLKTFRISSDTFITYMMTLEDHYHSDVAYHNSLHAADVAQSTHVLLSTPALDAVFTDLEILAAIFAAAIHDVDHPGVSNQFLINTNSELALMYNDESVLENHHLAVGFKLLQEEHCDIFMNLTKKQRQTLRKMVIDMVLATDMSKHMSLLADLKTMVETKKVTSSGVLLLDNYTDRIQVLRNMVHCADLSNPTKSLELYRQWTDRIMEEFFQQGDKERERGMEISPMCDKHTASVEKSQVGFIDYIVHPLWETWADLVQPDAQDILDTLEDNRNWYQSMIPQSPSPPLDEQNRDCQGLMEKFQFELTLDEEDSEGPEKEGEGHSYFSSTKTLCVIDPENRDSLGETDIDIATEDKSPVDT
Chain of Lysosomal acid glucosylceramidase (Homo sapiens) (P04062 whole entry, looked up): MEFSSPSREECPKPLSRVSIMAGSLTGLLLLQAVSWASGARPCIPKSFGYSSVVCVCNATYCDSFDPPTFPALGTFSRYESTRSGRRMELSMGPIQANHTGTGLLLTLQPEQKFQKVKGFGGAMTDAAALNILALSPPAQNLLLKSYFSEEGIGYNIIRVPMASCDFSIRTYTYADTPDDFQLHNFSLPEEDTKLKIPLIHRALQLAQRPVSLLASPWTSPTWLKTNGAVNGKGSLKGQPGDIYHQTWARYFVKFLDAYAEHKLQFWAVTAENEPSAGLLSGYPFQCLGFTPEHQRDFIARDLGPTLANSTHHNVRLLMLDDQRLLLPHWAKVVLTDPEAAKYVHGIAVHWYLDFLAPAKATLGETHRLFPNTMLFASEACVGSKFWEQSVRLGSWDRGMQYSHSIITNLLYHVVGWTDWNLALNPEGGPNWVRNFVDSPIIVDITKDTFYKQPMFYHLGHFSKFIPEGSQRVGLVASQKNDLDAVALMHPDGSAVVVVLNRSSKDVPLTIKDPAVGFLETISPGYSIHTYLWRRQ
Chain of Cytochrome P450 1A2 (Homo sapiens) (P05177 whole entry, looked up): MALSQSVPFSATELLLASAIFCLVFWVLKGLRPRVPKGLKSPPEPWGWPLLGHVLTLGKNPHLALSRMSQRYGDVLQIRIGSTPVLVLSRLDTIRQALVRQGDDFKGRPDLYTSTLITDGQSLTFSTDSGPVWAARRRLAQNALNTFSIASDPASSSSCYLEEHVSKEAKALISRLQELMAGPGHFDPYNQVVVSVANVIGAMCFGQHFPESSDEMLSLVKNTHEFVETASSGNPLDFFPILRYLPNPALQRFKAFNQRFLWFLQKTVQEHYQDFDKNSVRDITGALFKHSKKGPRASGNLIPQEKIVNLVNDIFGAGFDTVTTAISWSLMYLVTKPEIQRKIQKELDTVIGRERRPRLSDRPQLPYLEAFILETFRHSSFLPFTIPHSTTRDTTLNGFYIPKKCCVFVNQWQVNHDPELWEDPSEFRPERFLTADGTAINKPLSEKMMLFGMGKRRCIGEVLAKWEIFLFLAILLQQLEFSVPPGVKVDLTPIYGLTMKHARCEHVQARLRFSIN
Chain of Glucocorticoid receptor (Homo sapiens) (P04150 whole entry, looked up, the tested form may be a part): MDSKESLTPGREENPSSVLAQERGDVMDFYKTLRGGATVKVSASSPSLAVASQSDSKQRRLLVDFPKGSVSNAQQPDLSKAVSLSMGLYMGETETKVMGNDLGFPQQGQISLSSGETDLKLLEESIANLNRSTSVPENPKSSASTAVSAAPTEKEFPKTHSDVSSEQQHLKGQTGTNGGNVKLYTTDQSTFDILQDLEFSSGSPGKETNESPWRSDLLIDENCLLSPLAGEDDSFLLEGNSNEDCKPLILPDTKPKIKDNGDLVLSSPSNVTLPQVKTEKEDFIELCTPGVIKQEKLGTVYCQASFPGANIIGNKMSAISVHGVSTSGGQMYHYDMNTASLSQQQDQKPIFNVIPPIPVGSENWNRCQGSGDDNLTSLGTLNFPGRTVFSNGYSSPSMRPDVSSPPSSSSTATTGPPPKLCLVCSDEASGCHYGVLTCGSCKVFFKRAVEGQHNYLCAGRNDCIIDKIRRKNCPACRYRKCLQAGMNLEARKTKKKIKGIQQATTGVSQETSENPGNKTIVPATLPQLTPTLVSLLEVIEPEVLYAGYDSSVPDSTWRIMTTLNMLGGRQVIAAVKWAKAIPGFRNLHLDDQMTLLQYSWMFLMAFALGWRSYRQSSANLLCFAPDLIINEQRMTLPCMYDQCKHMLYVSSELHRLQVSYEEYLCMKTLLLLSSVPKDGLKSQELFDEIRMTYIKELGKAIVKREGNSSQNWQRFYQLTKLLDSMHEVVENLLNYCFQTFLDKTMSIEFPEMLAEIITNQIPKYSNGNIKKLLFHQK
Chain of Cytochrome P450 3A4 (Homo sapiens) (P08684 whole entry, looked up): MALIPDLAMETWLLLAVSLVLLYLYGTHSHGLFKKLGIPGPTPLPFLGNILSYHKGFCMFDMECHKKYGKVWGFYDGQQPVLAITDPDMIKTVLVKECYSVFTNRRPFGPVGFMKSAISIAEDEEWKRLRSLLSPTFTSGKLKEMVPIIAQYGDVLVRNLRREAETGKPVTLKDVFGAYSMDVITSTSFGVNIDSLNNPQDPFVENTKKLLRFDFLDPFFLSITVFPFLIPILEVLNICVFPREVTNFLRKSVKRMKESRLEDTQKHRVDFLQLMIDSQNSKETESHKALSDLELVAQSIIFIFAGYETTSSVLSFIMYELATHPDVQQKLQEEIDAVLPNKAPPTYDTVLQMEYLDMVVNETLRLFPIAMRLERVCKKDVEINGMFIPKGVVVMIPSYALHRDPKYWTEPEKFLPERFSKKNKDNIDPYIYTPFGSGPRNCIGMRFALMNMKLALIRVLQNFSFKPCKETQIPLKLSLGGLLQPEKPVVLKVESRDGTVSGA
Chain of Cytochrome P450 2C9 (Homo sapiens) (P11712 whole entry, looked up): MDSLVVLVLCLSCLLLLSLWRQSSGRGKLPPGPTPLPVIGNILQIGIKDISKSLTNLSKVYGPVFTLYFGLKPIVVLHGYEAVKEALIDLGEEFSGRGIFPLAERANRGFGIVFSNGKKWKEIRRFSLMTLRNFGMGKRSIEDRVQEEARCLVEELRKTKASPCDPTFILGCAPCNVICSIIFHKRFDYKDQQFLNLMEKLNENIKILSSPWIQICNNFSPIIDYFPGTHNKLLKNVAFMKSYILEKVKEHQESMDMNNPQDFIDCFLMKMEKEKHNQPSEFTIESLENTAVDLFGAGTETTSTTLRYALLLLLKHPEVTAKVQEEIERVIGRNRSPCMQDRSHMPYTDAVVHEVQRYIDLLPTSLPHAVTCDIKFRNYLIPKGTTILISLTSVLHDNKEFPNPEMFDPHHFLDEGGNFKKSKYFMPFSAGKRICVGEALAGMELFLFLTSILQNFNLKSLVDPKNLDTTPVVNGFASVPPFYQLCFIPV

Question: For COc1ncc2nc(CCc3ccccc3)c(=O)n(CCC#N)c2n1, which Potency [1] is on record?
Answer: > 11.4 µM

Question: And the activity change, negative = inhibition [2]?
Answer: -1.07%

Question: What about the Potency [3] of the same compound?
Answer: 15.8 µM (active)

Question: What about the activity change, negative = inhibition [4] of the same compound?
Answer: -10.8%

Question: What about the activity, negative = inhibition [5] of the same compound?
Answer: -4.61%

Question: And the Potency [6]?
Answer: > 9.22 µM

Question: What about the Potency [7] of the same compound?
Answer: > 46 µM

Question: What about the Potency [8] of the same compound?
Answer: inactive

Question: And the Potency [9]?
Answer: inactive

Question: And the activation [10]?
Answer: -14.7%

Question: And the outcome [11]?
Answer: inactive

Question: What does the source list for Cn1c(=O)c(CCc2ccccc2)nc2cncnc21?
Answer: Potency [1]: > 11.4 µM; activity change, negative = inhibition [2]: -10.9%; Potency [3]: 7.94 µM (active); activity change, negative = inhibition [4]: -3.66%; activity, negative = inhibition [5]: -13.2%; Potency [6]: > 9.22 µM; Potency [7]: > 46 µM; Potency [8]: inactive; Potency [9]: inactive; Potency [12]: inactive; outcome [11]: inactive

Question: With Cc1nc2cncnc2n(-c2ccccc2)c1=O as the compound, how does the Potency [1] read?
Answer: > 11.4 µM

Question: What about the activity change, negative = inhibition [2] of the same compound?
Answer: -11.8%

Question: And the Potency [3]?
Answer: 10 µM (active)

Question: What about the activity change, negative = inhibition [4] of the same compound?
Answer: -0.117%

Question: What about the activity, negative = inhibition [5] of the same compound?
Answer: -12.5%

Question: And the Potency [6]?
Answer: > 9.22 µM

Question: And the Potency [7]?
Answer: > 46 µM

Question: What about the Potency [8] of the same compound?
Answer: inactive

Question: And the Potency [9]?
Answer: inactive

Question: And the Potency [12]?
Answer: inactive

Question: What about the outcome [11] of the same compound?
Answer: inactive

Question: For COc1cccc(Cn2c(=O)cnc3cnc(Oc4cccc(Cl)c4)nc32)c1, which Potency [1] is on record?
Answer: > 11.4 µM

Question: And the activity change, negative = inhibition [2]?
Answer: -19.7%

Question: What about the Potency [3] of the same compound?
Answer: 12.6 µM (active)

Question: What about the activity change, negative = inhibition [4] of the same compound?
Answer: -4.32%

Question: What about the activity, negative = inhibition [5] of the same compound?
Answer: -20.6%

Question: What about the Potency [6] of the same compound?
Answer: > 9.22 µM

Question: And the Potency [7]?
Answer: > 46 µM

Question: And the Potency [8]?
Answer: inactive

Question: And the Potency [13]?
Answer: 3.98 µM (active)

Question: And the Potency [14]?
Answer: 5.01 µM (active)

Question: And the Potency [12]?
Answer: inactive

Question: And the outcome [11]?
Answer: inactive

Question: What does the source list for COc1ccc(-n2c(=O)c(C)nc3cnc(N(C)C)nc32)cc1?
Answer: Potency [1]: > 11.4 µM; activity change, negative = inhibition [2]: -8.91%; Potency [3]: 6.31 µM (active); activity change, negative = inhibition [4]: 5.39%; activity, negative = inhibition [5]: -5.54%; Potency [6]: > 9.22 µM; Potency [7]: > 46 µM; Potency [8]: inactive; Potency [9]: inactive; Potency [12]: inactive; outcome [11]: inactive

Question: With O=c1cnc2cnc(OCc3ccccc3)nc2n1Cc1ccc(F)cc1 as the compound, how does the Potency [1] read?
Answer: > 11.4 µM

Question: What about the activity change, negative = inhibition [2] of the same compound?
Answer: -29.4%

Question: What about the Potency [3] of the same compound?
Answer: 12.6 µM (active)

Question: And the activity change, negative = inhibition [4]?
Answer: -14.6%

Question: And the activity, negative = inhibition [5]?
Answer: -21.4%

Question: And the Potency [6]?
Answer: > 9.22 µM

Question: What about the Potency [7] of the same compound?
Answer: > 46 µM

Question: And the Potency [8]?
Answer: inactive

Question: And the Potency [14]?
Answer: 5.01 µM (active)

Question: And the Potency [12]?
Answer: inactive

Question: And the outcome [11]?
Answer: inactive

Question: For O=c1c(-c2cccc(F)c2)nc2cncnc2n1-c1ccccc1, which Potency [1] is on record?
Answer: > 11.4 µM

Question: What about the activity change, negative = inhibition [2] of the same compound?
Answer: -10.3%

Question: And the Potency [3]?
Answer: 10 µM (active)

Question: What about the activity change, negative = inhibition [4] of the same compound?
Answer: -2.26%

Question: What about the activity, negative = inhibition [5] of the same compound?
Answer: -2.29%

Question: What about the Potency [6] of the same compound?
Answer: > 9.22 µM

Question: And the Potency [7]?
Answer: > 46 µM

Question: And the Potency [8]?
Answer: inactive

Question: What about the Potency [12] of the same compound?
Answer: inactive

Question: What about the outcome [11] of the same compound?
Answer: inactive

Question: For O=c1c(-c2cccc(F)c2)nc2cncnc2n1C1CC1, which Potency [1] is on record?
Answer: > 11.4 µM

Question: What about the activity change, negative = inhibition [2] of the same compound?
Answer: -9.05%

Question: What about the Potency [3] of the same compound?
Answer: 1.58 µM (active)

Question: And the activity change, negative = inhibition [4]?
Answer: -1.62%

Question: And the activity, negative = inhibition [5]?
Answer: 1.43%

Question: And the Potency [6]?
Answer: > 9.22 µM

Question: What about the Potency [7] of the same compound?
Answer: > 46 µM

Question: And the Potency [8]?
Answer: inactive

Question: What about the Potency [9] of the same compound?
Answer: inactive

Question: What about the Potency [12] of the same compound?
Answer: inactive

Question: And the outcome [11]?
Answer: inactive

Question: With Cc1nc2cnc(Oc3ccccc3)nc2n(CCC#N)c1=O as the compound, how does the Potency [1] read?
Answer: > 11.4 µM

Question: And the activity change, negative = inhibition [2]?
Answer: -21.9%

Question: And the Potency [3]?
Answer: 20 µM (active)

Question: What about the activity change, negative = inhibition [4] of the same compound?
Answer: -8.6%

Question: And the activity, negative = inhibition [5]?
Answer: -6.56%

Question: And the Potency [6]?
Answer: > 9.22 µM

Question: What about the Potency [7] of the same compound?
Answer: > 46 µM

Question: What about the Potency [8] of the same compound?
Answer: inactive

Question: And the Potency [9]?
Answer: inactive

Question: What about the Potency [12] of the same compound?
Answer: inactive

Question: And the outcome [11]?
Answer: inactive

Question: Which Potency [1] does the source give for O=c1c(CCc2ccccc2)nc2cncnc2n1-c1ccccc1 here?
Answer: > 11.4 µM

Question: And the activity change, negative = inhibition [2]?
Answer: -24.4%

Question: And the Potency [3]?
Answer: 15.8 µM (active)

Question: What about the activity change, negative = inhibition [4] of the same compound?
Answer: -14%

Question: And the activity, negative = inhibition [5]?
Answer: -17.6%

Question: And the Potency [6]?
Answer: > 9.22 µM

Question: What about the Potency [7] of the same compound?
Answer: > 46 µM

Question: What about the Potency [8] of the same compound?
Answer: inactive

Question: What about the Potency [12] of the same compound?
Answer: inactive

Question: And the outcome [11]?
Answer: inactive
